NPSR antag = blocks cAMP signaling of the human neuropeptide S receptor; CHO-NPSR cells, cAMP TR-FRET, antagonist mode; Potency, µM (top dose mostly 38.3 µM), inactives show at the top dose activity change, negative = inhibition, usual class: inhibitors; 220,000 tested, 1% active; AID 1461; active = well fitted curve in the direction sought with a large enough effect; inconclusive = small, poorly fitted or top-dose-only effect, or another doubt; inactive = no such curve, though single readings can be large; an effect the other way counts as inactive or inconclusive; also: potency is read from the fitted curve at half-maximal effect; nearly all actives have a fitted effect of over 50% in size
Target sequence (Q6W5P4 whole entry, looked up): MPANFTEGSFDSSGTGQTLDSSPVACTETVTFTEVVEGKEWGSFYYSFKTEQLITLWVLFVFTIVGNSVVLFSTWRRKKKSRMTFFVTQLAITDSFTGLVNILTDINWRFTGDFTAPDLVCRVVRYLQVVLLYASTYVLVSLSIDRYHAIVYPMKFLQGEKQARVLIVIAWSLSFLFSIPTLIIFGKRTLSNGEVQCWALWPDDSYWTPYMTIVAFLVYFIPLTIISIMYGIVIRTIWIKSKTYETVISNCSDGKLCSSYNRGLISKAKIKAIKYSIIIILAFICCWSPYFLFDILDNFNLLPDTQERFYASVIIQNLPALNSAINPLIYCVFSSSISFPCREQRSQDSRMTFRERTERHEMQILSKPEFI
IMPase inh = cell-permeable inhibitors of inositol monophosphatase (IMPase); inhibition (IP1 accumulation), % at 46.1 µM; 120,000 tested, under 10 active; CHO-M1 cells, IP1 accumulation, HTRF TR-FRET ratio; active = well fitted curve in the direction sought with a large enough effect in the signal ratio, not every such curve was filed as active; inconclusive = small, poorly fitted or top-dose-only effect, or a change in a side signal; inactive = no such curve, though single readings can be large or run the other way; the % refers to the signal ratio;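 also: cells stimulated with carbachol in lithium chloride buffer; plate controls were DMSO basal wells for no effect and reference inhibitor wells for full effect; higher means more IMPase inhibition seen as more IP1 and lower FRET ratio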
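Seeded CHO-M1 cells were dosed with compound at up to 46 uM, stimulated with carbachol for 30 min, then lysed in IP-One detection reagents. Higher IP1 lowers the TR-FRET signal.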
PNC inhibitor = blocks assembly of the perinucleolar compartment | PC3M PTB-GFP, PNC prevalence imaging, 16 h; active compounds read low | activity change (PNC), negative = inhibition, % at 10 µM | 140,000 tested, 3.1% active | AID 2417;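 active = readout at or below -70, meaning at least 70% loss of cells showing the perinucleolar compartment, a nuclear body marking cancer cells; inconclusive = readout between -30 and a set limit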;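 also: plate controls were DMSO wells for no effect and camptothecin positive control wells for full effect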
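PC3M cells stably expressing PTB-GFP, 750–1000 cells/well, treated 16 h at 37 °C with compound (23 nl of library stock), in duplicate. After paraformaldehyde fixation and Hoechst stain, imaged at 20x; PNC prevalence scored by image analysis.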
ALDH1A1 inh = blocks purified human ALDH1A1 activity. P00352. Purified ALDH1A1, NADH fluorescence, propionaldehyde substrate. Potency, µM (series often up to 75.3 µM), for inactives: top-dose activity, negative = inhibition, usual class: inhibitors. 220,000 tested, 7.3% active. AID 1030;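 also: potency is read from the fitted curve at half-maximal effect; plate controls were no enzyme wells and a reference inhibitor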
IMPase Li inh = membrane-permeable IMPase blocker, potentiated with lithium | CHO-M1 cells, IP1 TR-FRET (IP-One), carbachol + lithium | Potency, µM (series often up to 59.4 µM), for the others: top-dose activity, negative = IMPase inhibition, actives largely listed as inhibitors | 210,000 tested, 0.35% active; active = well fitted curve in the direction sought with a large enough effect; inconclusive = small, poorly fitted or top-dose-only effect, or another doubt; inactive = no such curve, though single readings can be large; an effect the other way counts as inactive or inconclusive;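 also: IP1 builds up when IMPase is blocked and the TR-FRET signal falls; potency is read from the fitted curve at half-maximal effect; plate controls were basal vehicle for no effect and high inhibitor control for full effect; nearly all actives have a fitted effect of over 50% in size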
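Readout is a homogeneous TR-FRET IP1 immunoassay (Ex 320, Em 665 and 620), where raised cytosolic IP1 lowers signal. Cells were CHO-M1 treated 30 min at 37C with test compounds plus a little lithium; AC50 values came from Hill-equation fitting.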
HPGD inh = inhibitors of human 15-hydroxyprostaglandin dehydrogenase (HPGD). 150,000 tested, 4.3% active. Potency, µM, inactives show at the top dose activity change, negative = inhibition, most hits filed as inhibitors. P15428. purified HPGD, NADH fluorescence kinetic, PGE2 substrate; also: potency is read from the fitted curve at half-maximal effect
Target sequence (P15428 whole entry, looked up): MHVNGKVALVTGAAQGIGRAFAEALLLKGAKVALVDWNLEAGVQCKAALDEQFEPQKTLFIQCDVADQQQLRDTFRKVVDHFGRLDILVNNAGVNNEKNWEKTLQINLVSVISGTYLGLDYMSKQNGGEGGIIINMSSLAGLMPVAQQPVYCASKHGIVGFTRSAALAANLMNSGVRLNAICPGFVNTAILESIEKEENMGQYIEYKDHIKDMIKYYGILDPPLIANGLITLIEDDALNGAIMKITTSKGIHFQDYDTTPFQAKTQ
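20 nM HPGD preincubated 15 min at room temperature with compound in 50 mM Tris-HCl pH 8, 0.01% Tween 20. Started with 1 mM NAD+ and 30 uM prostaglandin E2; NADH fluorescence (360/450 nm) read 5 times over 30-s intervals, last minus first.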
Numbers without * were called inactive; u = inconclusive; x = no result given; [ ] = another dose, or the depositor's remark. An excerpt weighted towards active compounds, which were near 11% of everything screened. Unless noted, calls follow the shape of the dose curve; as a rule, active = well fitted inhibition curve with a large enough effect (not every such curve was filed as active); inconclusive = small, poorly fitted or top-dose-only effect, or another doubt; inactive = no such curve, though single readings can be large or run the other way. Unless noted, % is scaled to controls: 0 for no effect and ±100 for the full control effect.

SMILES	NPSR antag	IMPase inh	PNC inhibitor	ALDH1A1 inh	IMPase Li inh	HPGD inh
CC(C)C(C(=O)Nc1sc2c(c1C#N)CCCCC2)N1C(=O)c2ccccc2C1=O (configuration not stated)	u	10	57	-13%	-4%[38.3 µM]	-16%
NS(=O)(=O)c1ccc(CCNC(=S)NC2CCCCC2)cc1	11%	x	x	x	x	x
Cn1c2c(c(=O)c3ccccc31)C[C@@H](O)C(C)(C)O2	x	x	x	0%	19%	-14%
CCOC(=O)c1nc(Nc2ccc(C(=O)OC(C)C)cc2)c2ccccc2n1	x	-6	x	x	x	x
N=C(c1cccc([N+](=O)[O-])c1)N1CCCCCC1	-14%	x	x	5%	3%	x
COc1ccc(NC(=O)CSc2nnc(CNC(=O)COc3ccc(Cl)cc3)o2)c(OC)c1	-13%[46.1 µM]	2	-23	2%	7%[38.3 µM]	4%
CCCn1c(CCC(=O)O)ccc1-c1ccc(F)cc1	-7%[46.1 µM]	-5	21	u	25%[38.3 µM]	-14%
O=C1CC(Nc2ccccc2)C(=O)N1Cc1ccccc1 (configuration not stated)	3%[46.1 µM]	3	u	1%	20%[38.3 µM]	1%
COc1ccc(NC(=S)NC(=O)CC(C)C)c(OC)c1	-27%	x	x	-1%	4%	x
Cc1ccc([N+](=O)[O-])cc1NC(=O)c1ccoc1C	0%	x	u	20µM*	-2%	-19%
COc1ccc(CC(=O)Nc2nc3ccc(F)cc3s2)cc1S(=O)(=O)N1CCOCC1	-17%[46.1 µM]	4	u	20µM*	12%	-6%
COc1ccccc1/C=C/C(=O)Nc1ccc(N2CCOCC2)cc1	3%	x	x	5%	2%	x
CC1CCN(C(=O)c2ccc(-n3cnnn3)cc2)CC1	7%[46.1 µM]	u	1	u	12%	18µM*
COc1cccc(OC)c1-c1nn2c(-c3ccco3)nnc2s1	-17%[46.1 µM]	-2	u	u	-18%[38.3 µM]	16µM*
CCO[C@@H]1OC(C(=O)N2CCN(Cc3ccc4c(c3)OCO4)CC2)=C[C@H](c2ccc(C(F)(F)F)cc2)[C@H]1CCCO	u	x	x	-10%	7%	x
COCc1cc(C)n(CC(=O)Nc2ccccc2C(=O)OC)c(=O)c1C#N	2%[46.1 µM]	13	u	u	-11%[38.3 µM]	u
CCc1ccc(NS(=O)(=O)c2ccc3[nH]cc(C(=O)N4CCc5ccccc54)c(=O)c3c2)cc1	7%	-16	u	14µM*	-7%	-24%
CCOc1cccc2cc(C(=O)N3CCc4ccccc4C3)c(=O)oc12	-8%[46.1 µM]	-8	28	-12%	24%[38.3 µM]	4.5µM*
CCCOc1ccc(N2C(=O)C3ON(c4ccccc4)C(c4ccc(O)c(OC)c4)C3C2=O)cc1 (configuration not stated)	-23%[46.1 µM]	7	u	32µM*	-4%[38.3 µM]	-2%
C(=NCCCN1CCOCC1)c1ccc2c(c1)OCO2	-5%[46.1 µM]	6	-20	u	-5%[38.3 µM]	-19%
COc1ccc(-c2[nH]ncc2CN2CCN(C3CCCCC3)C(=O)C2)cc1F	0%	x	x	1.4µM*	7%	x
O=C(NC(=S)Nc1ccc(S(=O)(=O)Nc2nccs2)cc1)c1ccccc1F	-27%	x	x	2µM*	-4%	x
O=C(Nc1ccc2c(c1)CCC2)c1ccc(Br)o1	-12%[46.1 µM]	-3	u	-9%	23%[38.3 µM]	-24%
c1csc(C(c2nnnn2C2CCCCC2)N2CCCC3(CCCCC3)C2)c1 (configuration not stated)	-5%[46.1 µM]	8	u	7.9µM*	23%	-13%
Cn1cccc1Cc1nnc(SCC(=O)Nc2ccc(F)cc2F)n1-c1ccc(F)cc1	-10%[46.1 µM]	7	u	u	29%[38.3 µM]	-10%
SMILES	NPSR antag	IMPase inh	PNC inhibitor	ALDH1A1 inh	IMPase Li inh	HPGD inh
Clc1cccc(CSc2ccc(-c3ccco3)nn2)c1	-49%	x	x	25µM*	1%	x
Oc1ccc2c(ccc3[nH]cnc32)c1	15%	x	x	1%	x	x
S=c1[nH]nc(CSCc2ccccc2Cl)n1-c1ccccc1	-22%[46.1 µM]	6	-8	4.5µM*	-17%[38.3 µM]	u
O=C(N/N=C/c1cccs1)c1cccc(NC(=O)c2ccccc2Cl)c1	-16%[46.1 µM]	6	16	16µM*	3%	-15%
OCCOCCn1c2ccccc2c2ccccc21	15%[46.1 µM]	-6	-139*	2%	-17%[38.3 µM]	-14%
FC(F)(F)c1nnc2c(Sc3ccc(Cl)cc3)nc3ccccc3n12	u	7	u	u	18µM*	u
Cc1ccc(NNC(=O)C(=O)N2CCCCC2)cc1	10%	8	-90*	-3%	-1%	-2%
N#Cc1nc(-c2ccco2)oc1N1CCCC1	-3%[46.1 µM]	-2	3	u	25%[38.3 µM]	u
CC(C)(CO)NS(=O)(=O)c1ccc2c(c1)C(=O)c1cc(S(=O)(=O)NC(C)(C)CO)ccc1-2	2%	x	x	x	x	x
CCOC(=O)C1=C(C)C(c2ccccc2OC)NC(=S)N1 (configuration not stated)	-5%[46.1 µM]	10	u	3.5µM*	-2%[38.3 µM]	-10%
O=C(/C=C/c1ccc(-c2ccccc2[N+](=O)[O-])o1)c1ccc(Br)cc1	-27%[46.1 µM]	-9	u	7.1µM*	16%	-23%
O=C1Nc2ccccc2C(O)(C(=O)NCc2ccc3c(c2)OCO3)N1c1ccccc1 (configuration not stated)	-8%[46.1 µM]	15	-12	u	6%[38.3 µM]	-19%
Cc1ccc2oc(-c3ccccc3)c(C(=O)O)c(=O)c2c1	-19%[46.1 µM]	-2	66	u	-10%[38.3 µM]	14µM*
COc1ccc(-n2c(=S)[nH]c3cc(C(=O)NCCCN4CCOCC4)ccc3c2=O)c(OC)c1	5%	x	x	9%	10%	x
CNc1ccccc(C(=O)/C=C/c2ccccc2OC)c1=O	-44%	x	52	10µM*	4%	13µM*
CN1CCN(NC(=O)Nc2cccc(Cl)c2Cl)CC1	17%	x	x	8%	7%	x
COc1ccc(-c2c(C)nn3c(-c4ccccc4)cc(C)nc23)cc1	-44%	x	x	-10%	16%	x
CSc1cccc(NC(=O)CN2C(=O)c3ccccc3S2(=O)=O)c1	-6%[46.1 µM]	6	45	u	-16%[38.3 µM]	-3%
O=C(Nc1ccc(NC(=S)NC(=O)c2cccs2)cc1)c1ccccc1	-9%	x	19	u	2%	-9%
NC(N)=NS(=O)(=O)c1ccc(NC(=S)NC(=O)c2ccccc2)cc1	6%	x	x	x	x	x
CCOc1ncccc1C(=O)OCC(=O)N1CCc2ccccc21	8%	x	x	7.9µM*	0%	x
CC(=O)Nc1ccc(S(=O)(=O)N2CCN(Cc3ccccc3[N+](=O)[O-])CC2)cc1	-10%	x	x	22µM*	9%	x
CC(=O)Nc1nc(C)c(-c2csc(Nc3ccc(O)cc3)n2)s1	u	u	-17	25µM*	37%[38.3 µM]	-28%

Source: PubChem BioAssay
